From PubChem BioAssay AID463173 (ICCB-Longwood Screening Facility, Harvard Medical School, 2010) come the findings set out here.

Among all 52,000 compounds or so, about 1,700 (3.3%) were called active. Rule as the data show it: active = survival mostly below about 52% (no sharp cut-off); inactive = mostly above about 56%. For the sample, actives were picked, then their nearest neighbours and some compounds at random.

For this experiment, the system named is Wild type. The experiment in a line: growth inhibition of S. aureus wild type versus tarO mutant, primary screen, teichoic acid synthesis inhibitors, RN4220, OD600 (AID 463173). The following applies: S. aureus RN4220 wild type/DeltatarO growth, OD600, 18 h, hits give low values, screened at 18.75 µg/mL (by protocol).
As to `Cc1ccc(CNC(=O)c2ccc(Cn3c(SCc4ccc(F)cc4)nc4cccnc43)cc2)o1`, the survival was 84% (inactive).
The value for `Cc1ccc(NC(=O)C2CCCN2S(=O)(=O)c2ccc3c(c2)CCCC(=O)N3)cc1Cl` (stereo not given) was 113% (inactive); that for `COc1ccc(-n2c(C)nc3c(cnn3-c3ccc(C)c(C)c3)c2=O)cc1Cl` was 118% (inactive); that for `CCOC(=O)Cn1c(=O)n(CC2CCCO2)c2nc(-c3cccc(C)c3)nc(C(N)=O)c21` (stereo not given) was 55% (inactive).
The value for `CCCc1ccc(OCc2ccc(C(=O)Nc3ccccc3C(=O)OC)o2)cc1` was 3% (active); that for `CCCCN(CC)C(=O)c1cc2c(=O)n3cccc(C)c3nc2s1` was 77% (inactive).
For `OC(c1ccccc1)c1nc2ccccc2n1Cc1c(F)cccc1Cl` (stereo not given) the value was 82% (inactive); for `CCOC(=O)c1scc(-c2ccc(C)cc2)c1S(=O)(=O)Nc1cc(OC)ccc1OC`, 76% (inactive); for `CCOc1ccccc1NC(=O)C(CC)n1c(C(=O)OC)cc2occc21` (stereo not given), 0% (active).
Consider `Cc1ccc2nc(Nc3cccc(Cl)c3C)c(-n3nc(C)cc3C)nc2c1`, for which the survival was 131% (inactive).
For `CCCC(=O)Nc1ccc(NC(=O)c2sc3ccccc3c2Cl)cc1` the value was 128% (inactive); for `O=C(Nc1ccccc1C(=O)OCc1cc(=O)n2c3c(sc2n1)CCCC3)c1cccc(Cl)c1`, 73% (inactive); for `O=C(Cn1cnc2nc3c(cc2c1=O)CCCC3)N1CCN(c2cccc(C(F)(F)F)c2)CC1`, 14% (active).
With `Cc1c(Cl)cccc1NC(=O)c1ccc2c(c1)nnn2C1CCCC1`, the survival was 120% (inactive).
As for `O=C(c1ccco1)n1nc(-c2ccccc2)nc1NCc1ccc(Cl)cc1`, the survival was 85% (inactive).
The value for `CC1CCN(S(=O)(=O)c2ccc3c(ccc(=O)n3CC(=O)Nc3ccc(C(C)C)cc3)c2)CC1` was -2% (active); that for `COc1ccc(NC(=O)CN(c2ccc(C)cc2)S(=O)(=O)c2cccs2)cc1` was 84% (inactive).
`CCOc1ccc(N(CC)S(=O)(=O)N2CCCC(C(=O)Nc3cc(Cl)ccc3C)C2)cc1` (stereo not given): the survival is 79% (inactive).
For `CCCNC(=O)c1ccc2c(c1)ncn2-c1ccc(C)cc1C` the value was 59% (inactive).
For `Cc1ccc(C(=O)CC2(O)C(=O)N(Cc3ccccc3F)c3ccccc32)cc1` (stereo not given) the value was 71% (inactive); for `COc1ccc(C(=O)c2oc3ccccc3c2NC(=O)c2cc(=O)c3ccc(C)cc3o2)cc1Cl`, 87% (inactive).
The value for `CCCCn1c(SCC(=O)c2ccccc2)nc2c(sc3ccccc32)c1=O` was -1% (active).
For the compound `Cc1ccc(Cn2c(=O)n(Cc3ccccc3)c(=O)c3c(C)c(C)sc32)cc1`, the survival was 83% (inactive).
`CC(=O)N1CCN(C(=O)C(=O)Nc2c3c(nn2-c2ccc(Cl)cc2)CSC3)CC1`: the survival was -3% (active).
Consider `Fc1ccc(Nc2ncnc3onc(-c4cccc(Cl)c4)c23)c(F)c1`, for which the survival was 79% (inactive).
The value for `CCOC(=O)c1cccc(NC(=O)c2ccc3snnc3c2)c1` was 84% (inactive); that for `Cc1ccccc1NC(=O)Cn1c(=O)n(CCCC(=O)NCc2ccc3c(c2)OCO3)c(=O)c2ccccc21` was 91% (inactive); that for `CCCCN1CC(c2nc3ccccc3n2CCCCOc2c(C)cccc2C)CC1=O` (stereo not given) was 61% (inactive).
For `Cc1ccccc1Nc1nc(N)c(C(=O)c2ccccc2Cl)s1` the value was 101% (inactive); for `CCC(Cc1ccccc1)NC(=O)c1csc2c1CCCCC2` (stereo not given), 120% (inactive).
For `COc1ccccc1CCNC(=O)c1cc2ccccn2n1` the value was 152% (inactive); for `Cc1ccc(OCC(=O)Nc2cccc(C(=O)OCc3cc(=O)n4c(C)csc4n3)c2)cc1`, 69% (inactive); for `COc1ccc(NC(=O)CSc2nc(-c3ccccc3)nc3cc(=O)[nH]n23)cc1`, 73% (inactive).
Regarding `COc1ccc(N2CC(NC(=O)CCCc3ccccc3)CC2=O)cc1` (stereo not given), the survival is 0% (active).
The value for `Cc1cc(C)cc(OCCn2c(C3CC(=O)N(c4ccccc4Cl)C3)nc3ccccc32)c1` (stereo not given) was 97% (inactive); that for `COc1ccc(N2CCN(c3oc(/C=C/c4cccc(OC)c4)nc3C#N)CC2)cc1` was 83% (inactive).
The value for `CSc1oc(-c2ccc(F)cc2)nc1S(=O)(=O)c1ccc(Br)cc1` was 54% (inactive).
For `CCOC(=O)c1ccc(Nc2nc(C)cc(C)n2)cc1` the value was 87% (inactive); for `CN1CCN(C(=O)c2cnn(-c3ccc(F)cc3F)c2C2CCN(C(=O)OC(C)(C)C)CC2)CC1`, 87% (inactive).
As for `CCN(CC)C(=O)c1sc2c(c1C)c(=O)n(-c1ccc(Cl)c(Cl)c1)c(=O)n2Cc1cc(=O)n2c(C)cccc2n1`, the survival was 0% (active).
The value for `Cc1ccc(CNS(=O)(=O)c2c(C(=O)N3CCC(C)CC3)c(C)n(C)c2C)cc1` was 76% (inactive); that for `O=C(Nc1ccc(F)c(Cl)c1)N1CCN(C(=O)c2nsc3ccccc23)CC1` was 70% (inactive).
In the case of `CCOC(=O)c1cnc2ccc(OC)cc2c1Nc1cccc(C(C)=O)c1`, the survival was 2% (active).
For `Cc1cccc(-c2nc(S(=O)(=O)c3ccc(Cl)cc3)c(N3CCCCCC3)o2)c1` the value was 41% (inactive); for `CC(C)CC(=O)NCC(c1ccc2c(c1)OCO2)N1CCN(c2ccccc2F)CC1` (stereo not given), 76% (inactive); for `CCOC(=O)C1CCN(c2cc(C)c(C#N)c3nc4ccccc4n23)CC1`, 99% (inactive).
For the compound `COCCn1c(SCC(=O)c2c[nH]c3ccccc23)nc2cc(C(=O)NCC(C)C)ccc2c1=O`, the survival was 73% (inactive).
With `CCSc1nc2ccccc2c(OCc2cc(C(=O)OC)ccc2OC)c1C(=O)OC`, the survival was -15% (active).
The value for `Cc1ccccc1Nc1c(-c2ccc(Cl)s2)nc2cccc(C)n12` was 80% (inactive).
The value for `Cc1csc2nc(COC(=O)c3ccccc3NC(=O)c3ccc(F)cc3)cc(=O)n12` was 14% (active); that for `COc1ccc(-n2nc(C(=O)N3CCN(c4ccccc4OC)CC3)c3c4ccccc4n(C)c3c2=O)cc1` was 80% (inactive).
The value for `CCc1ccc(N2C(=O)CSC23C(=O)N(Cc2ccc(C)cc2)c2ccccc23)cc1` (stereo not given) was 66% (inactive); that for `Cn1ncc(Cl)c1C(=O)O` was 95% (inactive); that for `O=C(O)c1ccc(Cn2cnc3cccnc32)cc1` was 55% (inactive).
Consider `Cc1cc(C(=O)N2CCN(c3cccc(C)c3C)CC2)c2c(C)nn(-c3ccccc3)c2n1`, for which the survival is 121% (inactive).
`C=Cc1ccc(Cn2nc(-c3ccc(C)cc3)ccc2=O)cc1`: the survival was 57% (inactive).
Take `COc1ccc(-c2nc(C)c(CCNS(=O)(=O)c3cc(Cl)ccc3Cl)s2)cc1`: the survival was 87% (inactive).
For `Cc1ccn2c(Nc3ccccc3C)c(-c3ccncc3)nc2c1` the value was 80% (inactive).
`CCOc1ccccc1NC(=O)Cn1c(=O)ccc2cc(S(=O)(=O)N3CCC(C)CC3)ccc21`: the survival is 65% (inactive).
As for `Cc1cc(C)c(/C=C/c2onc(C)c2S(=O)(=O)N2CCC(C(=O)NCc3ccccc3Cl)CC2)c(C)c1`, the survival is 72% (inactive).
For `Cc1ccccc1CN1C(=O)c2ccccc2Sc2ccc(C(=O)N3CCCC3)cc21` the value was 85% (inactive); for `CCc1ccc(C2=C(C)C(N3CCC(C(=O)NCc4ccc(C)o4)CC3)=NS2(=O)=O)cc1`, 63% (inactive); for `CCN1CCN(c2oc(-c3ccc(COc4ccc(OC)cc4)o3)nc2C#N)CC1`, 75% (inactive).
For `COc1ccc(CNCc2c(C(=O)O)c(C)n(Cc3ccc(Cl)cc3)c2C)c(OC)c1` the value was 101% (inactive).
As to `O=C(CSc1ncc(-c2ccccc2)[nH]1)Nc1cccc(Br)c1`, the survival is 13% (inactive).
For `Cc1ccc(-c2nc(N3CCN(c4ccccc4Cl)CC3)c3ccccc3n2)cc1` the value was 62% (inactive); for `COc1ccc(OCc2nc3ccccc3n2C(C)c2ccccc2)cc1` (stereo not given), -2% (active); for `Cn1c(C(C(=O)NCC2CCCO2)N(C(=O)Cn2nnc3ccccc32)c2ccc3c(c2)OCO3)nc2ccccc21` (stereo not given), 111% (inactive).
The value for `Cc1ccc(OCc2nnc(-c3ccccc3)o2)cc1` was 77% (inactive); that for `COc1c(C)cccc1C(=O)Nc1cccc2ccc(C)nc12` was -14% (active).
For `COC(=O)c1ccc(OC)c(Cn2c(=O)n(-c3ccc(C)cc3)c(=O)c3c2cnn3C)c1` the value was 76% (inactive).
In the case of `Cc1cc(C)cc(NC(=O)c2cc(C)nc3c2c(C)nn3-c2ccccc2)c1`, the survival is -6% (active).
On to `CCOc1ccccc1NC(=O)CCn1nc(C)c(S(=O)(=O)N2CCCCC2)c1C`, for which the survival is 76% (inactive).
With `COCCCn1c(SCc2ccccc2F)nc2c(sc3ccccc32)c1=O`, the survival is 98% (inactive).
The value for `CCN(Cc1ccccc1)C(=O)Cn1cc(S(=O)(=O)Cc2cccc(Cl)c2)c2ccccc21` was 75% (inactive).
The value for `COc1ccc(C)cc1NC(c1nnc(-c2ccccc2)o1)c1ccc(F)cc1Cl` (stereo not given) was 3% (active).
For `COc1ccc(S(=O)(=O)c2cnc3ccc(Cl)cc3c2N2CCCCC2C)cc1` (stereo not given) the value was 23% (inactive); for `CCCCOc1ccc(Cn2c(=O)oc3ccccc32)cc1`, 113% (inactive); for `COc1ccc(CN2C(=O)N(c3cccc(C)c3)C(=O)C2CC(=O)Nc2ccc(F)cc2)cc1OC` (stereo not given), 73% (inactive).
Take `N#Cc1cc[n+](CC(=O)c2cccs2)cc1`: the survival is 102% (inactive).
In the case of `CCc1nccn1S(=O)(=O)c1cc(Br)ccc1Br`, the survival is 69% (inactive).
The value for `COc1ccc(CNC(=O)c2cc3c(=O)n(Cc4ccco4)ccc3nc2C)cc1` was 74% (inactive).
In the case of `CC(C)c1ccc(NS(=O)(=O)c2ccc3nc(-c4ccccc4)[nH]c3c2)cc1`, the survival is 63% (inactive).
For `COc1cc(NC(=O)N2CCC(CN3CCc4ccccc4C3)CC2)cc(OC)c1` the value was 81% (inactive); for `Fc1ccc(N2CCN(c3ncnc4c3nc3n4CCCCC3)CC2)cc1`, 55% (inactive); for `Cc1cccc(-n2cnc3cc(C(=O)NC4CCCCCC4)ccc32)c1`, 124% (inactive).
For `CCOC(=O)c1cc(S(=O)(=O)Nc2ccc(OC(F)(F)F)cc2)[nH]n1` the value was 87% (inactive); for `COC(=O)c1cc2oc(C)cc2n1CC(=O)Nc1cc(Cl)ccc1OC`, 88% (inactive); for `CCN(CC)C(=O)c1sc2c(c1C)c(=O)n(Cc1ccccc1)c(=O)n2Cc1ccc(Cl)cc1`, 73% (inactive).
For `COc1ccc(N2CCN(Cc3nnc(-c4ccc5c(c4)OCO5)o3)CC2)cc1` the value was 81% (inactive).
